Consider 98 compounds from PubChem BioAssay AID777 (Sanford-Burnham Center for Chemical Genomics, 2007).

Among all 96,000 compounds or so, about 19,000 (20%) were called active.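 The calls were made as follows: active = blocking of liver enzyme CYP2C9 beyond about 50% at 5 µM (limit read from the data); inactive = the rest.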 Only a sample is shown.

In this assay the target is Cytochrome P450 2C9 (Homo sapiens) (UniProt P11712). Nature of the assay: blockers of cytochrome P450 2C9 activity – biochemical, luminescence, ADME assay, primary screen (AID 777). The following applies: CYP2C9 Supersomes, luciferin-H conversion, at 5 µM, stronger effect = higher value.
Cytochrome P450 2C9 (Homo sapiens), sequence (P11712 whole entry, looked up): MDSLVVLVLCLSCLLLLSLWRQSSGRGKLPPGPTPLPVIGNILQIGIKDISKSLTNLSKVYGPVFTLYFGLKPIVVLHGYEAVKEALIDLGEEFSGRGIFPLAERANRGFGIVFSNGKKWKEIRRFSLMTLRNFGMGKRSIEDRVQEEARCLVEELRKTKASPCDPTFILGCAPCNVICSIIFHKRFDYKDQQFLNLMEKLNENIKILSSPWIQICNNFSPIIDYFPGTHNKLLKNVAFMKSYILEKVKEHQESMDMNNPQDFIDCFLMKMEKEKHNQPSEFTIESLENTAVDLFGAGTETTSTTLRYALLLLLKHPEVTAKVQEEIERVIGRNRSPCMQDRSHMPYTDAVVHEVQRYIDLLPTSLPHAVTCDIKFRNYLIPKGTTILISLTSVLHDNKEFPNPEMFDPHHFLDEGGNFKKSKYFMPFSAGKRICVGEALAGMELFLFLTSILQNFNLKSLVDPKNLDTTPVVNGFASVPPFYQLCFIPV
For `O=C(Nc1cccc(NC(=O)N2CCN(c3ccccc3)CC2)c1)N1CCN(c2ccccc2)CC1`, the inhibition (in general, the drop in the measured response relative to a control, in per cent) is 54% (active).
With `Cc1nc(SC(C)C)[nH]c(=O)c1Cc1ccccc1` the figure was 26% (inactive); with `c1ccc(CSc2ncnc3c2sc2nc(N4CCOCC4)c4c(c23)CCCC4)cc1`, 10.4% (inactive).
With `CN(NC(=O)c1ccccc1)c1nc2ccccc2nc1C(F)(F)F` the figure was 15.5% (inactive); with `C=CCn1c(C(C)NC(=O)CC)nc2ccccc21` (stereo not drawn), -3.6% (inactive).
The result for `CC(=O)Oc1ccc2c(C)c(CC(C)O)c(=O)oc2c1` (stereo not drawn) reads -16% (inactive); that for `Cc1nn(CCOc2ccccc2)c(=O)n1-c1ccccc1F`, -10% (inactive).
`COc1ccc(CCNC(=O)C2CCN(c3nn4c(=O)cc(C)nc4s3)CC2)cc1OC`: the inhibition is -11.8% (inactive).
As to `O=C(Cn1ccc([N+](=O)[O-])n1)NCc1cccs1`, the inhibition was -1.6% (inactive).
With `NC(=NC(=O)c1ccccc1)N1CCOCC1` the figure was 4.1% (inactive); with `Cc1ccccc1NC(=O)Cc1nnc(SCC(=O)N2CCN(c3ccccc3)CC2)n1C`, 13.3% (inactive); with `Cc1cc(C(=O)OC(C)C(=O)Nc2cccc(S(=O)(=O)N3CCOCC3)c2)c(C)o1` (stereo not drawn), 97.4% (active).
The result for `Cc1nn(C)c(C)c1S(=O)(=O)N1CCc2ccccc21` reads -33.4% (inactive); that for `COc1ccccc1OCCOc1ccc(/C=N/n2cnnc2)cc1`, 44.5% (inactive).
For the compound `O=C(NC1CCCCC1)c1ccc2c(=O)n(CC3CCCO3)c(=O)[nH]c2c1` (stereo not drawn), the inhibition is -2.1% (inactive).
As to `CCCC(=O)Nc1nnc(CC(=O)OCC)s1`, the inhibition is -12.8% (inactive).
Take `CCOC(=O)CC1=CC(=O)Nc2ccccc2N1`: the inhibition was 7.1% (inactive).
In the case of `O=C(CSc1nnc(-c2cccs2)n1-c1ccccc1)N1CCN(C(=O)c2ccco2)CC1`, the inhibition was 23.6% (inactive).
Regarding `NC(=O)C1(N2CCCCC2)CCN(C(=O)c2ccc(C#Cc3ccccc3)o2)CC1`, the inhibition was 71.6% (active).
Turning to `O=C(Cn1c(-c2ccccn2)nc2ccccc21)NCCN1CCOCC1`, the inhibition was -10.5% (inactive).
The result for `Cc1nn(C(=O)c2ccoc2C)c(N)c1-c1ccccc1` reads 26.4% (inactive); that for `Cc1nc2ccc(NC(=O)N3CCC(c4ccccc4)C3)cc2nc1C` (stereo not drawn), 51.4% (active).
With `CCC(c1nnnn1Cc1ccco1)N(CCc1ccccc1)Cc1cc2cccc(C)c2[nH]c1=O` (stereo not drawn) the figure was 29% (inactive); with `Cc1ccc(C(=O)N2CCN(C3CCCCC3)CC2)s1`, 25.8% (inactive); with `Cc1ccc(NC(=S)NCCN2CCOCC2)cc1`, -12.4% (inactive).
As to `CCCSC1=C(C#N)C(c2ccccc2C)C(C(=O)OC)C(=O)N1` (stereo not drawn), the inhibition was 33.7% (inactive).
Consider `CCCOP(=O)(c1ccc(N(C)C)cc1)C(O)c1cc(OC)c(OC)c(OC)c1` (stereo not drawn), for which the inhibition is -3.1% (inactive).
Consider `O=S(=O)(Nc1ccc2nc(-c3ccco3)[nH]c2c1)c1ccccc1`, for which the inhibition is 85.2% (active).
With `CCCCNC(=O)CCn1c(=S)[nH]c2cc3c(cc2c1=O)OCO3` the figure was 36.3% (inactive); with `O=C(Nc1ccc(Cl)c(Cl)c1)N1CC=C(c2ccccc2)CC1`, 46.1% (inactive).
For the compound `CCc1ccc(CNC(=O)CCc2nc(-c3cccs3)no2)cc1`, the inhibition is 70.4% (active).
With `O=C(Nc1c(Cl)cccc1Cl)C1CCC1` the figure was 0.8% (inactive).
For `O=C(NCC12CC3CC(C1)CC(CNC(=O)N1CCCC1)(C3)C2)N1CCCC1`, the inhibition was -12.3% (inactive).
As for `CCCc1cc(=O)[nH]c(SCC(=O)c2cc(C)n(CCC)c2C)n1`, the inhibition was 5.3% (inactive).
The result for `COc1ccccc1OCCC(=O)OCC(=O)NC(=O)NC(C)(C)C` reads 2.5% (inactive).
Turning to `COc1ccc(C2OC(=O)CC2C(=O)NC(C)C)cc1` (stereo not drawn), the inhibition was 3.6% (inactive).
With `Clc1ccc2c(c1)C1=C(C(c3ccncc3)O2)C(c2ccc(Br)cc2)n2ncnc2N1` (stereo not drawn) the figure was 82% (active); with `CCc1ccc(NC(=O)CSc2nc3ccccc3c(=O)n2CCN2CCOCC2)cc1`, 47.5% (inactive).
The result for `CCCCOC(=O)NCN1C(=O)C2C3C=CC(C3)C2C1=O` (stereo not drawn) reads -5.7% (inactive); that for `CCOCC(=O)Nc1cc(OC)c(Cl)cc1OC`, 13.3% (inactive); that for `CCCSc1nc2c(c(=O)n(C)c(=O)n2C)n1Cc1ccc(C)cc1`, 9.9% (inactive).
The result for `CCCCSc1nc2c(c(=O)n1CC)SC(C)C2` (stereo not drawn) reads 51.2% (active); that for `CCCN1CCN(C(=O)Cn2ncc3ccccc32)CC1`, 1% (inactive); that for `Cc1nc(Cl)c2oc3ccccc3c2n1`, 9% (inactive).
As for `CCOC(=O)c1sc(NC(=O)c2cc(S(=O)(=O)N3CCOCC3)ccc2C)nc1C`, the inhibition was 71% (active).
The result for `CC1(C)Cc2c(sc3nc(SCC(=O)NCc4ccccc4)n(-c4ccccc4)c(=O)c23)CS1` reads -0.2% (inactive).
The result for `Cc1c2cn[nH]c(=O)c2c(C)n1Cc1ccc(F)cc1` reads 6.2% (inactive).
As to `CC(C)C(=O)NC(=S)Nc1ccccc1F`, the inhibition is 20.1% (inactive).
`C(=N/N1CCN(c2ccccc2)CC1)/c1cccs1`: the inhibition is 40.3% (inactive).
Take `COc1ccc(C(=O)Nc2ccc(S(=O)(=O)Nc3onc(C)c3C)cc2)cc1OC`: the inhibition was 1.2% (inactive).
The result for `CCCNC(=O)Nc1ccccc1C(=O)Nc1ccc(OC)cc1` reads 44.3% (inactive).
Consider `O=C(CSCc1ccc(Br)cc1)Nc1ccc(S(=O)(=O)N2CCCCCC2)cc1`, for which the inhibition was 56.5% (active).
With `CCOC(=O)N1CCN(S(=O)(=O)c2cc3c(cc2C)NC(=O)CO3)CC1` the figure was -21.5% (inactive).
For the compound `O=C(c1cccs1)N(C(=O)c1cccs1)c1ccccn1`, the inhibition was 21.5% (inactive).
The result for `CC(NC(=O)C1CCC(CNc2c(N3CCOCC3)c(=O)c2=O)CC1)c1ccccc1` (stereo not drawn) reads -6.7% (inactive); that for `CCCOC(=O)CC1C(=O)NCCN1Cc1ccc(F)cc1` (stereo not drawn), 6.4% (inactive); that for `O=C(c1ccc(CN2CCOCC2)cc1)N1CCN(c2ccccc2F)CC1`, 51.8% (active).
The result for `Cc1ccccc1NC(=O)c1ccccc1NS(=O)(=O)c1cccc2cccnc12` reads 45.1% (inactive); that for `CN(C(=O)c1ccccn1)c1nnc(-c2ccccn2)s1`, 2.1% (inactive).
With `C=CCOc1ccc(C2/C(=C(\O)c3c(C)[nH]c(C(=O)OC)c3C)C(=O)C(=O)N2CCN(C)C)cc1` (stereo not drawn) the figure was -6.1% (inactive); with `O=C(CN1CCN(c2ccc(Cl)cc2)CC1)N1CCCC1`, 57.4% (active); with `Cc1nc(NC2=NC(C(=O)Nc3ccc(Cl)cc3)CC(=O)N2)nc2ccccc12` (stereo not drawn), 1.6% (inactive).
Turning to `CCC(=O)N1c2ccc(S(=O)(=O)CCC(=O)N3CCN(c4ccccc4)CC3)cc2CC1C` (stereo not drawn), the inhibition was 49% (inactive).
Consider `C=CCn1c(COc2cccc3cccnc23)nnc1SCC(=O)OC`, for which the inhibition was -306% (inactive).
The result for `COc1cc(-c2nnc(Cn3cc(C(F)(F)F)ccc3=O)o2)cc(OC)c1OC` reads 12% (inactive); that for `COC(CCN(C)C)(c1ccccc1)c1ccccc1`, -2.1% (inactive).
The result for `O=C(CNC(=O)c1ccco1)OCC(=O)c1ccccc1` reads -2.5% (inactive); that for `Cn1c(=O)c2c(ncn2CC(=O)N2CCN(c3ccccc3)CC2)n(C)c1=O`, 6.8% (inactive).
Consider `CCCc1nc2oc3c(OCC)ncnc3c2c2c1COC(C)(C)C2`, for which the inhibition was -5.1% (inactive).
As for `COc1ccc(CNC(=O)C2CCC(CNc3c(N4CCOCC4)c(=O)c3=O)CC2)cc1` (stereo not drawn), the inhibition was -7.6% (inactive).
With `O=C1CC2(CCCCC2)Oc2ccc(OCC(=O)N3CCOCC3)cc21` the figure was 2.2% (inactive); with `CN1OC(COC(=O)c2ccc(Cl)cc2)CC1c1ccccc1` (stereo not drawn), 37.4% (inactive); with `Cc1ccc(C(=O)Nc2ccccc2C(=O)NC2CCCCC2)cc1S(=O)(=O)N1CCOCC1`, 23.7% (inactive).
For the compound `CC1(C)NC(=O)N(CCOc2cccc(Oc3ccccc3)c2)C1=O`, the inhibition is 62.5% (active).
As for `CCn1c(CNc2ccc(OC)cc2)nnc1SCC(=O)c1ccc(OC)cc1`, the inhibition is 25.4% (inactive).
With `Cc1ccc2cccc(O)c2[n+]1[O-]` the figure was 11.3% (inactive).
The result for `O=C(COC(=O)c1ccccc1C(=O)c1ccccc1)c1ccco1` reads 90.4% (active); that for `O=C(Oc1ccc([N+](=O)[O-])cc1)c1ccc2ccccc2n1`, -28.9% (inactive).
The result for `N/C(=N\OC(=O)CCc1ccccc1)c1ccc(Cl)cc1` reads 8.3% (inactive).
Take `COc1ccc(CCNS(=O)(=O)c2ccc(Cl)s2)cc1OC`: the inhibition is 87.3% (active).
For `Cc1ncc(CC(=O)n2cc(C(=O)c3cc(Cl)ccc3O)cn2)s1`, the inhibition was 81.1% (active).
Turning to `COC(=O)C1=C(C)NC2=C(C(=O)c3ccccc32)C1c1ccc(-c2ccc(C(=O)O)cc2)o1` (stereo not drawn), the inhibition is 97.3% (active).
The result for `CC/C(C)=N/Nc1nc2sc3c(c2c(=O)[nH]1)CC(C)(C)OC3` reads 30.9% (inactive).
The result for `COc1ccc(C2CC(=O)Nc3sc(=N)c4c(N)c(C#N)c(N)nc4c32)cc1OC` (stereo not drawn) reads 41.6% (inactive); that for `COc1ccc(C(C#N)Nc2ccccc2C)cc1` (stereo not drawn), 4.4% (inactive).
The result for `NC(=O)N1CCCC1C(=O)Nc1ccc(Cl)c(Cl)c1` (stereo not drawn) reads 14.9% (inactive); that for `COc1ccc(S(=O)(=O)NCc2ccc(C(=O)N(C)Cc3ccco3)cc2)cc1`, 63.2% (active).
For `Cc1nnc(NC(=O)Cn2c(=O)sc3ccccc32)s1`, the inhibition is 67.6% (active).
On to `O=C(Nc1cccc2ccccc12)c1onc2c1CCCC2`, for which the inhibition was -38.6% (inactive).
With `Cc1cc(C(C)(C)C)oc1C(=O)N(CC(=O)NC1CCCC1)Cc1ccc(Cl)cc1` the figure was -11.5% (inactive); with `CC(=O)c1c(C)n([O-])c2ccccc2[n+]1=O`, -1.1% (inactive).
For the compound `Cc1ccc(N(CC(=O)Nc2cccc(N(C)S(C)(=O)=O)c2)S(C)(=O)=O)cc1`, the inhibition is 5.5% (inactive).
For `CCc1ccccc1N(CC(=O)N1CCN(c2ccccc2F)CC1)S(C)(=O)=O`, the inhibition was 2.9% (inactive).
In the case of `Cc1cc(C)n2nc(C(=O)Oc3ccc4c(c3)OCO4)nc2n1`, the inhibition was -31.5% (inactive).
Regarding `CC(Oc1ccc(Cl)cc1)C(=O)Nc1ncccn1` (stereo not drawn), the inhibition is 0.9% (inactive).
With `O=C(N/N=C/c1ccc(O)c(O)c1)C1c2ccccc2Oc2ccccc21` the figure was 55.2% (active); with `CCC(C(=O)NC1CCCC1)N(C(=O)c1snc(C(N)=O)c1N)c1ccc2c(c1)OCCO2` (stereo not drawn), 14.7% (inactive).
With `COc1ccc(C2SCCN2S(=O)(=O)c2ccccc2)cc1OC` (stereo not drawn) the figure was -107% (inactive).
